The values that follow come from PubChem BioAssay.

SMILES strings stand for the structures. Calls of active or inactive are those of the source. Unless noted, no rule for the calls is given here.

Experiment [1] in a line: compounds binding Alexa647 anti-His antibody – biochemical, small-molecule microarray, 635 nm fluorescence, artefact control for SMM control protein annotation, primary screen (AID 1128).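 Also: score merges feature fluorescence with signal-to-noise for each printed compound spot.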 As to conditions: higher = more signal.
Experiment [2] concerns Human papillomavirus type 1a E7 protein (residues 1-88). The experiment in a line: HPV1a E7 small-molecule binders, primary screen, biochemical, small-molecule microarray, residues 1-88, 635 nm (AID 1129). As to conditions: small-molecule microarray binding, fluorescence 635 nm; higher = more signal.
Experiment [3] concerns the target Focal adhesion kinase 1 (Homo sapiens) (UniProt Q05397). The experiment is described as follows: PTK2 protein binding on printed compound slides – biochemical, small-molecule microarray, 635/667 nm fluorescence, BSA, DTT, primary screen (AID 1130).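 Also: composite of spot emission at 667 nm and signal to noise over triplicate slides.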 The settings on record: 635 nm fluorescence, higher = more signal.
Experiment [4] concerns Fibrinogen (Alexa647-labelled). The experiment in a line: Alexa647-fibrinogen binding to printed small molecules – biochemical, small-molecule microarray, 635/667 nm fluorescence, artefact control for SMM control-protein annotation, profiling panel (AID 1131).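 Also: z-score merges 667 nm fluorescence with per-spot signal-to-noise over triplicate slides.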 The settings on record: fibrinogen-A647 binding fluorescence, higher = more signal.
Experiment [5] concerns the target Follistatin (Homo sapiens) (UniProt P19883). The experiment in a line: FST protein binding to printed compounds – biochemical, small-molecule microarray, 635/667 nm fluorescence, primary screen (AID 1132). As to conditions: 635 nm fluorescence, higher = more signal.
Experiment [6] addresses Fibroblast growth factor 2 (Homo sapiens) (UniProt P09038). The experiment in a line: basic fibroblast growth factor binding to printed compounds – biochemical, small-molecule microarray, 635/667 nm fluorescence, primary screen (AID 1133). The settings on record: FGF2, fluorescence 635/667, higher = more signal.
Experiment [7] can be described thus: JC-1 mitochondrial potential readout, lung cancer cells – cell-based, A549, JC-1 fluorescence, basal, 24 h, 100 nL, profiling panel (AID 1138).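 Also: A549 lung adenocarcinoma cells under basal conditions with no added stimulus; test concentration not given here.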 The settings on record: higher = more signal.
A further experiment relates to Lefty1. The experiment is described as follows: Lefty1 protein binding to printed compounds – biochemical, small-molecule microarray, 635/667 nm fluorescence, primary screen (AID 1139). The settings on record: fluorescence 635/667, higher = more signal.
Experiment [8] deals with wheat germ agglutinin (Triticum aestivum), Alexa647-labelled. The experiment is described as follows: Alexa647-WGA lectin binding to printed small molecules – biochemical, small-molecule microarray, 635/667 nm fluorescence, artefact control for SMM control-protein annotation, profiling panel (AID 1140).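 Also: score merges 667 nm feature emission with signal to noise over triplicate slides.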 As to conditions: WGA-A647 binding, 635 nm fluorescence, higher = more signal.

Experiment [9] concerns the target Luciferin 4-monooxygenase (Photinus pyralis) (UniProt P08659). The experiment in a line: inhibition of purified Photinus pyralis luciferase – biochemical, luminescence, purified enzyme, 2006 set, primary screen (AID 1141).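 Also: cell-free assay with purified firefly luciferase at 100 ng per well in PBS; test concentration not given here.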 As to conditions: purified firefly luciferase, SteadyGlo luminescence, 30 min; higher = more signal, called active from +8 up or from −8 down.
Experiment [10] deals with Wnt5a (protein binding on small-molecule microarray). The experiment is described as follows: small molecules binding Wnt5a protein – biophysical, small-molecule microarray, 635/667 nm fluorescence, primary screen (AID 1142).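 Also: fluorescence read at 667 nm with signal to noise per printed feature.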 The settings on record: 635 nm fluorescence, higher = more signal.
Experiment [11] in a line: ATP-based viability of Huh7 replicon cells – cell-based, CellTiter-Glo luminescence, basal, 48 h, cytotoxicity control for HCV replication inhibitor project, primary screen (AID 1143).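 Also: Huh7 hepatoma cells carrying a hepatitis C replication reporter with no stimulus; test concentration not given here.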 The settings on record: higher = more signal, called active from +8 up or from −8 down.
Experiment [12] in a line: Pseudomonas biofilm growth suppression – PAO1 strain, BacTiter-Glo luminescence, LB-PBS, primary screen (AID 1144). As to conditions: P. aeruginosa PAO1 biofilm, 12 h, higher = more signal.
Experiment [13] can be described thus: basal CRE-LacZ reporter activity in PC12 – cell-based, unstimulated, primary screen (AID 1145). The settings on record: no forskolin, luminescence, 4.5 h, higher = more signal, called active from +8 up or from −8 down.
The nature of experiment [14]: forskolin-driven CRE-LacZ activity in PC12 – cell-based, CRE-LacZ reporter, forskolin-stimulated, primary screen (AID 1146).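 Also: PC12 cells with 6xCRE LacZ reporter stimulated by forskolin 10 µM; beta-galactosidase reporter signal reflecting CREB driven transcription.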 As to conditions: luminescence, 4.5 h, higher = more signal, called active from +8 up or from −8 down.
In experiment [15] the target is Streptavidin (Streptomyces avidinii) (UniProt P22629). The experiment in a line: compounds binding control protein streptavidin – biophysical, small-molecule microarray, 635/667 nm fluorescence, artefact control for SMM compound annotation, primary screen (AID 1147).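 Also: signal reflects streptavidin binding to arrayed compounds as a control protein.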 The settings on record: higher = more signal.
A short description of experiment [16]: probe aInhba binding on compound microarray – biochemical, small-molecule microarray, 635/667 nm fluorescence, primary screen (AID 1148).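 Also: score merges 667nm spot fluorescence with signal-to-noise for antibody binding to printed compounds.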 The settings on record: higher = more signal.
Experiment [17] concerns the target Torsin-1A (Homo sapiens) (UniProt O14656). The experiment is described as follows: TOR1A wild-type binding on microarray – cell lysate, small-molecule microarray, lysate, 635/667 nm, primary screen (AID 1149). The settings on record: COS7 hTOR1A-WT lysate, 635 nm fluorescence, higher = more signal.
Experiment [18] has the same target. The experiment in a line: torsin A mutant lysate binding on microarrays – cell lysate, small-molecule microarray, COS7 lysate, 635/667 nm fluorescence, primary screen (AID 1150).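 Also: score pools 667 nm emission and signal to noise measuring lysate protein binding.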 The settings on record: COS7 hTOR1A mutant lysate, 635 nm fluorescence, higher = more signal.
Experiment [19] has as its system Sonic hedgehog protein (Shh). The experiment in a line: Sonic hedgehog microarray binding compounds – biochemical, small-molecule microarray, 635/667 nm fluorescence, primary screen (AID 1151).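 Also: Shh protein binding to compounds spotted on small-molecule microarray slides; score combines spot fluorescence intensity with signal-to-noise across triplicate slides.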 As to conditions: 635 nm fluorescence, higher = more signal.

Follistatin (Homo sapiens), sequence (P19883 whole entry, looked up): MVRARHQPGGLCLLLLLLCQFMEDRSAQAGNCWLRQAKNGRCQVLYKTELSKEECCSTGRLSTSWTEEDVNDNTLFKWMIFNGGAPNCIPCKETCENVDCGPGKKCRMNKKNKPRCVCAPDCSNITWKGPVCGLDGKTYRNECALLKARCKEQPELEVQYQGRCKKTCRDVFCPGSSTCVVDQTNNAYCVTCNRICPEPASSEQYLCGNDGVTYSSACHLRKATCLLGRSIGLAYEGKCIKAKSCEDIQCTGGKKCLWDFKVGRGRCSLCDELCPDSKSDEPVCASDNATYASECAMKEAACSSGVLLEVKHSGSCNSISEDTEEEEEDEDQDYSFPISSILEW
Fibroblast growth factor 2 (Homo sapiens), sequence (P09038 whole entry, looked up): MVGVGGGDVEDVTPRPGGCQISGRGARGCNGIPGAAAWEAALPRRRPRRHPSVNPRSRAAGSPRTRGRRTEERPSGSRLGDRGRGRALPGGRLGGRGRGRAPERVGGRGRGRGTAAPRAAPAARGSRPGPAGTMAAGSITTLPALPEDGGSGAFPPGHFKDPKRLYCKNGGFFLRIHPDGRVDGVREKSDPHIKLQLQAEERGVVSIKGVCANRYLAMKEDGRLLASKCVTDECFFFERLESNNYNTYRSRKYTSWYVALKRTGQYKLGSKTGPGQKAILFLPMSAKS
Torsin-1A (Homo sapiens), sequence (O14656 whole entry, looked up): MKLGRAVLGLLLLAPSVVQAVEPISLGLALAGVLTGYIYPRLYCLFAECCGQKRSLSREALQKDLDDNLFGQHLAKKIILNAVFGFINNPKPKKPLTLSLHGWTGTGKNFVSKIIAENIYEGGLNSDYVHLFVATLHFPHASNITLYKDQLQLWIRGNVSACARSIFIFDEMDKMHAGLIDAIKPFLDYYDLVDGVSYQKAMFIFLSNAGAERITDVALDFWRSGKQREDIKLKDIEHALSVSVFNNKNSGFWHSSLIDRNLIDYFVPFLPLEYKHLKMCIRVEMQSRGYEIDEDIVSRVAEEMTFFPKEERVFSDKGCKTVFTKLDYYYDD
Streptavidin (Streptomyces avidinii), sequence (P22629 whole entry, looked up): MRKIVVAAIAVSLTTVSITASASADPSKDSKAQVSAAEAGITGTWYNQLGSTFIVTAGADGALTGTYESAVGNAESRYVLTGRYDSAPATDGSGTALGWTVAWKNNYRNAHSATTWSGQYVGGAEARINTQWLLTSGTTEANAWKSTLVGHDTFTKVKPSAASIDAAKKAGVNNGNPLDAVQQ
Luciferin 4-monooxygenase (Photinus pyralis), sequence (P08659 whole entry, looked up): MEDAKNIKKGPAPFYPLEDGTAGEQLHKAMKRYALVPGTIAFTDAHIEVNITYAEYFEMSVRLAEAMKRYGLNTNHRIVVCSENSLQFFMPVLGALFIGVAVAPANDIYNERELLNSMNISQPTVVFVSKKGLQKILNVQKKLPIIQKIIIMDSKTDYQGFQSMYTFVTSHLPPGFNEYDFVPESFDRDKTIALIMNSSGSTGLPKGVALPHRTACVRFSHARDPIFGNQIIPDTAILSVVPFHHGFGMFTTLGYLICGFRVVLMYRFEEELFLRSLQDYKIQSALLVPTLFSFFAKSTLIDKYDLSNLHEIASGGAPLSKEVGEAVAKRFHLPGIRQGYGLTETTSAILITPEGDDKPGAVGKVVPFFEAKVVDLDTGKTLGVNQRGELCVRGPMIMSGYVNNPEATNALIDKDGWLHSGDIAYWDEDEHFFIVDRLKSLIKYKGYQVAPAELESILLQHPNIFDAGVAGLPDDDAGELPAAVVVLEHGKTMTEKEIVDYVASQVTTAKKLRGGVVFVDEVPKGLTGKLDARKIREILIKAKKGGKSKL
Focal adhesion kinase 1 (Homo sapiens), sequence (Q05397 whole entry, looked up): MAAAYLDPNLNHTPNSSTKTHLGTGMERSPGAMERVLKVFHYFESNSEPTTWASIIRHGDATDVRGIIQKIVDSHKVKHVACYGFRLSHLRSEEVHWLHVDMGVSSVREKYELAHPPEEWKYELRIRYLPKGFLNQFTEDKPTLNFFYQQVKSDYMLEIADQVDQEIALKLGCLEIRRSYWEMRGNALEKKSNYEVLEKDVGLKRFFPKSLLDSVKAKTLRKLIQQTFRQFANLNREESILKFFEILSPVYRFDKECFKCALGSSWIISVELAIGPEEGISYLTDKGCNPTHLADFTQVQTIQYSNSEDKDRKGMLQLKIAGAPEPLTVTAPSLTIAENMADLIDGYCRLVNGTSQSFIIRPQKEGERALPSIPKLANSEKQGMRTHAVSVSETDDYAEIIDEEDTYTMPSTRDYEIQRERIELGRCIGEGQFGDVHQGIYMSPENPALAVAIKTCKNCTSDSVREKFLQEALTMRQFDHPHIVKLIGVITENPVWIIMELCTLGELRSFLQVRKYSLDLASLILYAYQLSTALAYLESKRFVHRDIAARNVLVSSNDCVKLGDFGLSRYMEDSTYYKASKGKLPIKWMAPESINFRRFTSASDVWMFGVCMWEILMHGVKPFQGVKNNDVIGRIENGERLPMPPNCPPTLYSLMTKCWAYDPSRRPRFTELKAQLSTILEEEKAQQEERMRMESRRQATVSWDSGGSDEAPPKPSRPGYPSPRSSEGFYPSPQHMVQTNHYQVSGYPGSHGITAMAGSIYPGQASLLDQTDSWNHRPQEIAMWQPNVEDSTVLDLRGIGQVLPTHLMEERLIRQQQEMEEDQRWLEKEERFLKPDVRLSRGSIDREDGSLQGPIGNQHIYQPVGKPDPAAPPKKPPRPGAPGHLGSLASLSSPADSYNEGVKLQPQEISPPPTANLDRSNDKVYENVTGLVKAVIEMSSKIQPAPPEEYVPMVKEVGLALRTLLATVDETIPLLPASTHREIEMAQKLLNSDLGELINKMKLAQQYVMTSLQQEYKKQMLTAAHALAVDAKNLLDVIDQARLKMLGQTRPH

On to `CCN1C(=O)[C@H]2[C@H]3[C@H](O)[C@H](O)CC(=NO[C@@H](C)c4cn([C@H](CO)Cc5ccccc5)nn4)[C@@H]3CC[C@H]2C1=O`, for which the composite z-score in [1] was 3.32; in [2], 1.11; in experiment [3] it was -0.0643; in experiment [4], 0.752; in [5], 0.579; in experiment [6] it was 0.894. Further, the composite z-score in the experiment on Lefty1 was 0.926; in experiment [8] it was 1.05; in experiment [10], 0.283; in experiment [15], -0.138; in experiment [16], 0.0051; in the experiment with Torsin-1A (Homo sapiens) [17], 0.651. Further, the composite z-score with Torsin-1A (Homo sapiens) [18] came out at 0.435; in experiment [19], 0.486. For the same compound, the z-score was -0.719 in [7]; 0.465 (inactive) in [9]; -0.0863 (inactive) in experiment [11]; 0.451 (inactive) in experiment [12]; 0.727 (inactive) in [13]; 0.511 (inactive) in experiment [14].
With `CC(=O)OC[C@H]1O[C@H](CCON=C2[C@H]3CCn4c(=O)n(-c5ccccc5)c(=O)n4[C@H]3[C@H](O)[C@@H]3O[C@H]23)C=C[C@@H]1OC(C)=O`, the composite z-score in [1] was -0.405; in [2], -0.169; in experiment [3] it was -0.749; in experiment [4] it was 0.366; in [5], 0.334; in experiment [6] it was 0.594. For the same compound, the composite z-score in the experiment on Lefty1 was 0.397; in experiment [8], -0.0229; in experiment [10], 0.282; in experiment [15], -0.0465; in [16], -0.0791; with Torsin-1A (Homo sapiens) [17], -0.299. The composite z-score with Torsin-1A (Homo sapiens) [18] amounted to 0.0319; in experiment [19], 0.789. Also, the z-score in [7] was -0.297; in experiment [9] it was 0.416 (inactive); in experiment [11] it was -1.89 (inactive); in experiment [12] it was 2.23 (inactive); in experiment [13], -0.152 (inactive); in experiment [14], -0.0763 (inactive).
Regarding `CCOC(=O)[C@H](Cc1ccccc1)NC(=O)CCC1CC(OC(=O)NCc2cccc3ccccc23)CC2(CCCC(COC(=O)NCC(c3ccccc3)c3ccccc3)O2)O1` (stereo not given in full), the composite z-score in experiment [1] worked out at 1.06; in [2] it was 0.455; in experiment [3], 0.384; in [4], 0.853; in [5], 0.411; in [6] it was 0.39. The composite z-score is 0.589 with Lefty1; -0.0722 in [8]; 0.177 in experiment [10]; 0.164 in experiment [15]; -0.154 in [16]; 0.45 with Torsin-1A (Homo sapiens) [17]. The composite z-score stood at 0.0748 with Torsin-1A (Homo sapiens) [18] and 0.613 in experiment [19]. Further, the z-score in experiment [7] is -0.243; in experiment [9], 0.611 (inactive); in experiment [11], -1.43 (inactive); in experiment [12], -0.873 (inactive); in [13], 0.286 (inactive); in [14], 0.155 (inactive).
`CCCCC#C[C@@H]1C=C[C@H](OC(C)=O)[C@@H](COC(C)=O)O1`: the composite z-score in [1] was 0.113; in [2], 0.283; in [3] it was -0.0443; in experiment [4], 0.88; in experiment [5] it was 0.248; in experiment [6] it was 0.316. For the same compound, the composite z-score with Lefty1 is 0.487; in experiment [8], 0.219; in experiment [10] it was 0.03; in experiment [15], 0.202; in experiment [16], -0.154; with Torsin-1A (Homo sapiens) [17], 0.568. The figures for the composite z-score (with Torsin-1A (Homo sapiens) [18]; in experiment [19]) were 0.234 and 0.437, respectively. Besides, the z-score in [7] was -0.79; in [9], -1.41 (inactive); in experiment [11], -4.37 (inactive); in experiment [12], 0.713 (inactive); in experiment [13] it was -0.976 (inactive); in experiment [14], 2.86 (inactive).
Consider `CC(C)=CCCC(C)=CCON=C1C[C@@H](O)[C@@H](O)[C@@H]2[C@@H]3C(=O)N(Cc4ccccc4)C(=O)[C@@H]3CC[C@H]12`, for which the composite z-score in experiment [1] was found to be 0.267; in [2] it was 1.2; in experiment [3], 0.171; in experiment [4], 0.476; in experiment [5], 0.669; in experiment [6], 0.736. The composite z-score was 0.751 in the experiment with Lefty1; 0.283 in [8]; -0.0617 in experiment [10]; 0.0609 in experiment [15]; -0.0736 in experiment [16]; 0.23 with Torsin-1A (Homo sapiens) [17]. In addition, the values for the composite z-score (with Torsin-1A (Homo sapiens) [18]; in experiment [19]) were 0.0793 and 0.993, respectively. Besides, the z-score in [7] was -0.566; in experiment [9], 0.71 (inactive); in experiment [11], -3.4 (inactive); in experiment [12] it was -0.302 (inactive); in experiment [13], -0.293 (inactive); in [14], -0.96 (inactive).
